Values joined by “and” are separate entries in the source; they are usually repeats but may differ in a detail not shown here. Identical values can stand only once. Results filed as inconclusive are left out. Entries that show only a call come without a potency. Where a structure was tested more than once in an assay, its records may differ in their call. Active and inactive are the calls of the source. Unless noted, the call rests on the fitted dose curve; in most records, active means well fitted curve in the direction sought with a large enough effect in the repeat runs; inconclusive means weak or mixed curves; inactive means no such curve, though single readings can be large; an effect the other way counts as inactive or inconclusive.
Legend:
[1] = qHTS RealTime-Glo MT Cell Viability Assay in HEK293 cells - 0 hour (AID 1224880); settings: RealTime-Glo luminescence; series mostly up to 76.8 µM; further: top concentration of the series differs between compounds; nearly all actives have a fitted effect of over 45% in size
Procedure, shortened: (§1)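 Luminescence, which tracks viable cell number through reduction of the prosubstrate to a NanoLuc substrate, was read over continuous 37 C culture. Cells (600/well) were premixed with reagent and rested 5 h before 23 nL of compound in DMSO was pinned.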

[2] = A CellTox Green Cytotoxicity Assay to monitor cytotoxicity in HEK293 cells - 32 hour (AID 1224881); settings: CellTox Green fluorescence; series mostly up to 76.8 µM; further: nearly all actives have a fitted effect of over 40% in size; further: potency means the concentration at half of the fitted maximal effect
Procedure, shortened: (§2)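 Fluorescence from a DNA-binding dye excluded by viable cells was measured repeatedly in the same HEK293 wells (600 cells/well) during continuous compound exposure at 37 C. Each assay gives one read point: 0, 8, 16, 24, 32 or 40 h.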

[3] = A CellTox Green Cytotoxicity Assay to monitor cytotoxicity in HepG2 cells - 0 hour (AID 1224882); settings: CellTox Green fluorescence; series mostly up to 76.8 µM; further: nearly all actives have a fitted effect of over 35% in size
Procedure, shortened: (§3)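 Real-time cytotoxicity: fluorescence of a cell-impermeant cyanine dye binding DNA of dead HepG2 cells, measured repeatedly (0–40 h) during compound exposure at 37 C. Cells seeded 600/well with reagent, dosed after 5 h.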

[4] = A CellTox Green Cytotoxicity Assay to monitor cytotoxicity in HepG2 cells - 32 hour (AID 1224883); settings: CellTox Green fluorescence; series mostly up to 76.8 µM; further: nearly all actives have a fitted effect of over 50% in size; further: potency means the concentration at half of the fitted maximal effect
Procedure, shortened: as §3

[5] = A CellTox Green Cytotoxicity Assay to monitor cytotoxicity in HEK293 cells - 8 hour (AID 1224884); settings: CellTox Green fluorescence; series mostly up to 76.8 µM; further: nearly all actives have a fitted effect of over 35% in size
Procedure, shortened: as §2

[6] = qHTS RealTime-Glo MT Cell Viability Assay in HEK293 cells - 24 hour (AID 1224886); settings: RealTime-Glo luminescence; series mostly up to 76.8 µM; further: nearly all actives have a fitted effect of over 50% in size; further: potency means the concentration at half of the fitted maximal effect
Procedure, shortened: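 Luminescence generated by NanoLuc from substrate produced by living HEK293 cells served as the viability signal. Each value reflects the reading at its stated time point during continuous 40 h compound exposure at 37 C.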

[7] = qHTS RealTime-Glo MT Cell Viability Assay in HEK293 cells - 8 hour (AID 1224887); settings: RealTime-Glo luminescence; series mostly up to 76.8 µM; further: nearly all actives have a fitted effect of over 50% in size; further: potency means the concentration at half of the fitted maximal effect
Procedure, shortened: as §1

[8] = A CellTox Green Cytotoxicity Assay to monitor cytotoxicity in HEK293 cells - 16 hour (AID 1224888); settings: CellTox Green fluorescence; series mostly up to 76.8 µM; further: nearly all actives have a fitted effect of over 35% in size
Procedure, shortened: as §2

[9] = qHTS RealTime-Glo MT Cell Viability Assay in HepG2 cells - 0 hour (AID 1224889); settings: RealTime-Glo luminescence; series mostly up to 76.8 µM; further: nearly all actives have a fitted effect of over 50% in size
Procedure, shortened: (§4)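 Tox21 10K library screened in qHTS format on HepG2 cells carrying RealTime-Glo reagents. Compounds were added after a 5 h preincubation, and the luminescent signal from continuous culture was measured repeatedly during 40 h treatment.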

[10] = A CellTox Green Cytotoxicity Assay to monitor cytotoxicity in HepG2 cells - 8 hour (AID 1224890); settings: CellTox Green fluorescence; series mostly up to 76.8 µM; further: nearly all actives have a fitted effect of over 45% in size; further: potency means the concentration at half of the fitted maximal effect
Procedure, shortened: as §3

[11] = qHTS assay to identify small molecule antagonists of the estrogen receptor alpha (ER-alpha) signaling pathway using the BG1 cell line in the presence of 0.1 nM 17-beta-estradiol - cell viability counter screen (AID 1259241); settings: VM7Luc4E2 (BG1) viability, CellTiter-Fluor protease, 22 h, 0.1 nM estradiol agonist added; series mostly up to 92.4 µM; further: nearly all actives have a fitted effect of over 40% in size
Procedure, shortened: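 CellTiter-Fluor read (30 min, 37C) on ER-alpha/ERE-luc VM7Luc4E2 cells; 22 hr compound treatment; agonist 0.1 nM E2 final; same-well multiplex.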

[12] = qHTS assay to identify small molecule antagonists of the androgen receptor (AR) signaling pathway using the MDA cell line in the presence of 0.5 nM R1881 - cell viability counter screen (AID 1259242); settings: MDA-kb2 viability, CellTiter-Fluor protease fluorescence, 16 h; series mostly up to 92.4 µM; further: nearly all actives have a fitted effect of over 45% in size
Procedure, shortened: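 Live-cell protease activity was measured by CellTiter-Fluor fluorescence after 30 min. Before that, MDA-kb2 MMTV-luciferase cells had 16 hr at 37C without CO2, exposed to test compounds and 0.5 nM R1881 final.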

[13] = molecular target: Estrogen receptor (Homo sapiens) (UniProt P03372); assay: qHTS assay to identify small molecule antagonists of the estrogen receptor alpha (ER-alpha) signaling pathway using the BG1 cell line in the presence of 0.1 nM 17-beta-estradiol (AID 1259244); settings: VM7Luc4E2 (BG1) ERE-luciferase, antagonist mode, 0.1 nM E2, 22 h; series mostly up to 92.4 µM; further: nearly all actives have a fitted effect of over 50% in size
Chain of Estrogen receptor (Homo sapiens) (P03372 whole entry, looked up): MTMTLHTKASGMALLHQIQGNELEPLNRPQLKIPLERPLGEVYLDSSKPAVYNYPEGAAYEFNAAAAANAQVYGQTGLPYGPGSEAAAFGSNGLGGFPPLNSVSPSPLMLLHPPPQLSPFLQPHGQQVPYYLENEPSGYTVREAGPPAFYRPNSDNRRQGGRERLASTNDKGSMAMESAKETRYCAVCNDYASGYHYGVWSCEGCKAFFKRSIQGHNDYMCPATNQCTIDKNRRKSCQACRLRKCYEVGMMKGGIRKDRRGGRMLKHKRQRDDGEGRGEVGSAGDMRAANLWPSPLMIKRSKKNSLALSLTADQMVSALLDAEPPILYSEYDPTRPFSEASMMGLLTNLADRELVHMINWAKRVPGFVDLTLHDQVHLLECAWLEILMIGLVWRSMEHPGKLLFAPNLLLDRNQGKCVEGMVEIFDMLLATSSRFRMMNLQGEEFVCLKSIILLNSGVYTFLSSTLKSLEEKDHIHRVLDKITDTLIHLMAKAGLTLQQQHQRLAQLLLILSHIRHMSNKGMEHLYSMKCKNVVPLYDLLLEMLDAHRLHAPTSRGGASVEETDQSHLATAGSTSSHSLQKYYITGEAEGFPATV
Procedure, shortened: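 Luciferase luminescence (ONE-Glo, 30 min at room temperature) was read after 22 hr at 37C exposure to compounds plus 17beta-estradiol at 0.1 nM final. Cells were VM7Luc4E2 with endogenous ER-alpha and an ERE-driven luciferase, pre-cultured 5 days in hormone-depleted medium.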

[14] = qHTS assay to identify small molecule phospholipidosis (PLD) inducers (AID 1259344; active means well fitted curve in the direction sought with a large enough effect; an effect the other way counts as inactive or inconclusive); settings: HepG2 phospholipidosis, LipidTOX Red imaging, 24 h; series mostly up to 38.3 µM
Procedure, shortened: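 Accumulated phospholipid, stained red by LipidTOX during 24 h compound treatment of HepG2 cells at 37 C, is quantified from images as pit number and intensity, normalised per cell using Hoechst-stained nuclei.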

[15] = qHTS assay to identify small molecule agonists of the sonic hedgehog signaling (Shh) pathway - cell viability counter screen (AID 1259366); settings: NIH/3T3 Gli1-Luc viability, CellTiter-Fluor, 24 h; series mostly up to 92.4 µM; further: nearly all actives have a fitted effect of over 50% in size; further: potency means the concentration at half of the fitted maximal effect
Procedure, shortened: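 Fluorescence from CellTiter-Fluor reports live cells in this counter screen. NIH/3T3-derived Gli1-Luc reporter cells receive test compounds for 24hr at 37C; reagent goes in at 23hr.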

[16] = qHTS assay to identify small molecule antagonists of the sonic hedgehog signaling (Shh) pathway - cell viability counter screen (AID 1259367); settings: NIH/3T3 Gli1-Luc viability, CellTiter-Fluor, 24 h; series mostly up to 92.4 µM; further: nearly all actives have a fitted effect of over 55% in size
Procedure, shortened: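 CellTiter-Fluor signal in conditioned medium-stimulated 3T3 Gli1-Luc cells, 23 hr compound exposure, 37C.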

[17] = qHTS assay to identify small molecule HDAC inhibitors (AID 1259364); settings: HCT-116 HDAC-Glo I/II luminescence, 2 h; series mostly up to 92.4 µM; further: nearly all actives have a fitted effect of over 45% in size; further: potency means the concentration at half of the fitted maximal effect
Procedure, shortened: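 Luminescence read after 30 min room-temperature HDAC-Glo incubation measures cellular class I/II HDAC activity. Compounds were applied for 2 hr at 37 C to HCT-116 wild-type cells seeded the day before.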

[18] = qHTS assay to identify small molecule HDAC inhibitors - cell viability counter screen (AID 1259365); settings: HCT-116 viability, CellTiter-Glo ATP luminescence, 2 h; series mostly up to 92.4 µM; further: nearly all actives have a fitted effect of over 50% in size
Procedure, shortened: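 To flag cytotoxic hits, 1,500 wild-type HCT-116 cells per well, plated the day before, receive test compounds for 2hr at 37 C before CellTiter-Glo reagent and a luminescence read.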

[19] = qHTS RealTime-Glo MT Cell Viability Assay in HepG2 cells - 16 hour (AID 1224885); settings: RealTime-Glo luminescence; series mostly up to 76.8 µM; further: nearly all actives have a fitted effect of over 50% in size; further: potency means the concentration at half of the fitted maximal effect
Procedure, shortened: as §4

Structure (SMILES)	Potency [1]	Potency [2]	Potency [3]	Potency [4]	Potency [5]	Potency [6]	Potency [7]	Potency [8]	Potency [9]	Potency [10]	Potency [11]	Potency [12]	Potency [13]	Potency [14]	Potency [15]	Potency [16]	Potency [17]	Potency [18]	Potency [19]
CCOC(=O)[C@H](CCc1ccccc1)N[C@@H](C)C(=O)N(CC(=O)O)C1Cc2ccccc2C1	inactive	inactive	inactive	inactive	inactive	inactive	inactive	inactive	inactive	inactive	inactive	inactive	inactive	inactive	inactive	inactive	–	–	–
NCCNCCO	inactive	inactive	inactive	inactive	inactive	inactive	inactive	inactive	inactive	inactive	inactive	inactive	inactive	–	inactive	inactive	inactive	inactive	–
Cc1ccc2c(Br)cc(Br)c(O)c2n1	inactive	inactive	inactive	inactive	inactive	–	inactive	inactive	–	inactive	inactive	inactive	–	inactive	–	inactive	inactive	inactive	inactive
CCOC(C)=O	inactive	inactive	inactive	inactive	inactive	inactive	inactive	–	–	inactive	inactive	inactive	inactive	inactive	inactive	inactive	inactive	–	inactive
CC(C)(O)c1ccc(CNC(=O)c2cccnc2Oc2ccc3nonc3c2)cc1	inactive	inactive	inactive	inactive	inactive	–	inactive	inactive	inactive	inactive	inactive	inactive	–	–	–	inactive	inactive	inactive	inactive
O[C@@H]1CO[C@H]2[C@@H]1OC[C@@H]2O	inactive	inactive	inactive	inactive	inactive	inactive	inactive	inactive	inactive	inactive	inactive	inactive	inactive	inactive	inactive	inactive	inactive	inactive	–
CC(=O)N/N=C/c1ccc([N+](=O)[O-])o1	inactive	inactive	inactive	inactive	inactive	–	inactive	inactive	–	inactive	inactive	inactive	inactive	inactive	–	inactive	–	inactive	inactive
CC(=O)c1ccc([N+](=O)[O-])cc1	inactive	inactive	inactive	inactive	inactive	inactive	inactive	–	–	inactive	inactive	inactive	–	–	inactive	inactive	inactive	–	inactive
COC(=O)CCS	inactive	inactive	inactive	inactive	inactive	inactive	–	inactive	inactive	inactive	–	inactive	inactive	–	inactive	inactive	inactive	inactive	inactive
CCC=CC#N	inactive	inactive	inactive	inactive	inactive	inactive	inactive	–	–	inactive	inactive	inactive	inactive	–	inactive	inactive	21 µM (active)	inactive	inactive
OC1(c2ccccc2)CCNCC1	inactive	inactive	inactive	inactive	inactive	inactive	inactive	inactive	inactive	inactive	inactive	inactive	–	–	inactive	inactive	inactive	inactive	–
CCCCCCCCCI	inactive	inactive	inactive	inactive	inactive	inactive	inactive	–	–	inactive	inactive	inactive	inactive	–	inactive	inactive	inactive	inactive	inactive
C[C@]12CC[C@@H]3c4ccc(O)cc4CC[C@H]3[C@@H]1CC[C@@H]2OC(=O)CCC1CCCC1	inactive	54.9 µM (active)	inactive	49 µM (active) and 23.9 µM (active)	inactive	43.6 µM (active) and inactive	49 µM (active) and inactive	–	–	49 µM (active)	inactive	inactive	inactive	inactive	54.5 µM (active)	inactive	inactive	–	49 µM (active) and inactive
